Laboratory results: PMC11062922 (Nature Chemical Biology, 2023)
Read-outs that look alike come from different tables or passages of the source.

Key:
[1] = system: PHKG2; conditions: read-out: apparent Kd, n = 1
[2] = system: PKN1; conditions: read-out: apparent Kd, n = 1

How did the potency estimated from few doses ([1]; compound concentrations:100 nM and 1000 nM (sheet 'Lestaurtinib' of Supplementary Table 1),run:Lestaurtinib_02624_R3,Plate:MR020) turn out when Lestaurtinib was run?
Its potency estimated from few doses is 244 nM.

And the potency estimated from few doses ([1]; compound concentrations:100 nM and 1000 nM (sheet 'Lestaurtinib' of Supplementary Table 1),run:Lestaurtinib_02724_R1,Plate:MR021)?
Its potency estimated from few doses is 270 nM.

What about the potency estimated from few doses ([1]; compound concentrations:100 nM and 1000 nM (sheet 'Lestaurtinib' of Supplementary Table 1),run:Lestaurtinib_02724_R2,Plate:MR021) of the same substance?
The potency estimated from few doses was 239 nM.

And the potency estimated from few doses ([1]; compound concentrations:100 nM and 1000 nM (sheet 'Lestaurtinib' of Supplementary Table 1),run:Lestaurtinib_02724_R3,Plate:MR021)?
Its potency estimated from few doses is 180 nM.

And the potency estimated from few doses ([1]; compound concentrations:100 nM and 1000 nM (sheet 'Lestaurtinib' of Supplementary Table 1),run:Lestaurtinib_02741_R1,Plate:MR023)?
Its potency estimated from few doses is 372 nM.

And the potency estimated from few doses ([1]; compound concentrations:100 nM and 1000 nM (sheet 'Lestaurtinib' of Supplementary Table 1),run:Lestaurtinib_02741_R2,Plate:MR023)?
Its potency estimated from few doses is 355 nM.

What about the potency estimated from few doses ([1]; compound concentrations:100 nM and 1000 nM (sheet 'Lestaurtinib' of Supplementary Table 1),run:Lestaurtinib_02741_R3,Plate:MR023) of the same substance?
The potency estimated from few doses was 301 nM.

What about the potency estimated from few doses ([1]; compound concentrations:100 nM and 1000 nM (sheet 'Lestaurtinib' of Supplementary Table 1),run:Lestaurtinib_02748_R1,Plate:MR024) of the same substance?
The potency estimated from few doses was 208 nM.

And the potency estimated from few doses ([1]; compound concentrations:100 nM and 1000 nM (sheet 'Lestaurtinib' of Supplementary Table 1),run:Lestaurtinib_02748_R3,Plate:MR024)?
The potency estimated from few doses was 211 nM.

And the potency estimated from few doses ([1]; compound concentrations:100 nM and 1000 nM (sheet 'Lestaurtinib' of Supplementary Table 1),run:Lestaurtinib_02765_R1,Plate:MR026)?
The potency estimated from few doses was 637 nM.

What about the potency estimated from few doses ([1]; compound concentrations:100 nM and 1000 nM (sheet 'Lestaurtinib' of Supplementary Table 1),run:Lestaurtinib_02765_R2,Plate:MR026) of the same substance?
Its potency estimated from few doses is 849 nM.

What about the potency estimated from few doses ([1]; compound concentrations:100 nM and 1000 nM (sheet 'Lestaurtinib' of Supplementary Table 1),run:Lestaurtinib_02765_R3,Plate:MR026) of the same substance?
The potency estimated from few doses was 487 nM.

What about the potency estimated from few doses ([1]; compound concentrations:100 nM and 1000 nM (sheet 'Lestaurtinib' of Supplementary Table 1),run:Lestaurtinib_02766_R1,Plate:MR027) of the same substance?
The potency estimated from few doses was 440 nM.

And the potency estimated from few doses ([1]; compound concentrations:100 nM and 1000 nM (sheet 'Lestaurtinib' of Supplementary Table 1),run:Lestaurtinib_02766_R2,Plate:MR027)?
Its potency estimated from few doses is 170 nM.

What about the potency estimated from few doses ([1]; compound concentrations:100 nM and 1000 nM (sheet 'Lestaurtinib' of Supplementary Table 1),run:Lestaurtinib_02768_R1,Plate:MR028) of the same substance?
Its potency estimated from few doses is 124 nM.

What about the potency estimated from few doses ([1]; compound concentrations:100 nM and 1000 nM (sheet 'Lestaurtinib' of Supplementary Table 1),run:Lestaurtinib_02795_R1,Plate:MR022) of the same substance?
Its potency estimated from few doses is 217 nM.

And the potency estimated from few doses ([1]; compound concentrations:100 nM and 1000 nM (sheet 'Lestaurtinib' of Supplementary Table 1),run:Lestaurtinib_02795_R3,Plate:MR022)?
The potency estimated from few doses was 347 nM.

And the potency estimated from few doses ([1]; compound concentrations:100 nM and 1000 nM (sheet 'Lestaurtinib' of Supplementary Table 1),run:Lestaurtinib_02802_R2,Plate:MR029)?
Its potency estimated from few doses is 197 nM.

And the potency estimated from few doses ([1]; compound concentrations:100 nM and 1000 nM (sheet 'Lestaurtinib' of Supplementary Table 1),run:Lestaurtinib_02896_R3,Plate:MR030)?
The potency estimated from few doses was 250 nM.

And the potency estimated from few doses ([1]; compound concentrations:100 nM and 1000 nM (sheet 'Lestaurtinib' of Supplementary Table 1),run:Lestaurtinib_03172_R1,Plate:MR031)?
Its potency estimated from few doses is 153 nM.

What about the potency estimated from few doses ([1]; compound concentrations:100 nM and 1000 nM (sheet 'Lestaurtinib' of Supplementary Table 1),run:Lestaurtinib_03172_R3,Plate:MR031) of the same substance?
The potency estimated from few doses was 213 nM.

What about the potency estimated from few doses ([1]; compound concentrations:100 nM and 1000 nM (sheet 'Lestaurtinib' of Supplementary Table 1),run:Lestaurtinib_03252_R1,Plate:MR032) of the same substance?
Its potency estimated from few doses is 635 nM.

What about the potency estimated from few doses ([1]; compound concentrations:100 nM and 1000 nM (sheet 'Lestaurtinib' of Supplementary Table 1),run:Lestaurtinib_03252_R2,Plate:MR032) of the same substance?
Its potency estimated from few doses is 91.1 nM.

What about the potency estimated from few doses ([1]; compound concentrations:100 nM and 1000 nM (sheet 'Lestaurtinib' of Supplementary Table 1),run:Lestaurtinib_03260_R1,Plate:MR033) of the same substance?
The potency estimated from few doses was 321 nM.

And the potency estimated from few doses ([1]; compound concentrations:100 nM and 1000 nM (sheet 'Lestaurtinib' of Supplementary Table 1),run:Lestaurtinib_03260_R2,Plate:MR033)?
The potency estimated from few doses was 323 nM.

What about the potency estimated from few doses ([1]; compound concentrations:100 nM and 1000 nM (sheet 'Lestaurtinib' of Supplementary Table 1),run:Lestaurtinib_03260_R3,Plate:MR033) of the same substance?
The potency estimated from few doses was 212 nM.

What about the potency estimated from few doses ([2]; compound concentrations:100 nM and 1000 nM (sheet 'Lestaurtinib' of Supplementary Table 1),run:Lestaurtinib_02339_R1,Plate:MR001) of the same substance?
Its potency estimated from few doses is 424 nM.

And the potency estimated from few doses ([2]; compound concentrations:100 nM and 1000 nM (sheet 'Lestaurtinib' of Supplementary Table 1),run:Lestaurtinib_02339_R2,Plate:MR001)?
Its potency estimated from few doses is 316 nM.

And the potency estimated from few doses ([2]; compound concentrations:100 nM and 1000 nM (sheet 'Lestaurtinib' of Supplementary Table 1),run:Lestaurtinib_02364_R1,Plate:MR002)?
Its potency estimated from few doses is 497 nM.

What about the potency estimated from few doses ([2]; compound concentrations:100 nM and 1000 nM (sheet 'Lestaurtinib' of Supplementary Table 1),run:Lestaurtinib_02364_R2,Plate:MR002) of the same substance?
Its potency estimated from few doses is 487 nM.

What about the potency estimated from few doses ([2]; compound concentrations:100 nM and 1000 nM (sheet 'Lestaurtinib' of Supplementary Table 1),run:Lestaurtinib_02364_R3,Plate:MR002) of the same substance?
Its potency estimated from few doses is 408 nM.

And the potency estimated from few doses ([2]; compound concentrations:100 nM and 1000 nM (sheet 'Lestaurtinib' of Supplementary Table 1),run:Lestaurtinib_02367_R1,Plate:MR003)?
Its potency estimated from few doses is 440 nM.

And the potency estimated from few doses ([2]; compound concentrations:100 nM and 1000 nM (sheet 'Lestaurtinib' of Supplementary Table 1),run:Lestaurtinib_02367_R2,Plate:MR003)?
The potency estimated from few doses was 488 nM.

What about the potency estimated from few doses ([2]; compound concentrations:100 nM and 1000 nM (sheet 'Lestaurtinib' of Supplementary Table 1),run:Lestaurtinib_02381_R1,Plate:MR004) of the same substance?
The potency estimated from few doses was 350 nM.

And the potency estimated from few doses ([2]; compound concentrations:100 nM and 1000 nM (sheet 'Lestaurtinib' of Supplementary Table 1),run:Lestaurtinib_02381_R2,Plate:MR004)?
The potency estimated from few doses was 390 nM.

And the potency estimated from few doses ([2]; compound concentrations:100 nM and 1000 nM (sheet 'Lestaurtinib' of Supplementary Table 1),run:Lestaurtinib_02381_R3,Plate:MR004)?
Its potency estimated from few doses is 242 nM.

And the potency estimated from few doses ([2]; compound concentrations:100 nM and 1000 nM (sheet 'Lestaurtinib' of Supplementary Table 1),run:Lestaurtinib_02407_R1,Plate:MR005)?
The potency estimated from few doses was 519 nM.

What about the potency estimated from few doses ([2]; compound concentrations:100 nM and 1000 nM (sheet 'Lestaurtinib' of Supplementary Table 1),run:Lestaurtinib_02422_R1,Plate:MR006) of the same substance?
The potency estimated from few doses was 327 nM.
